Experimental data from PubChem BioAssay (NCI).
Compounds without any hit were thinned out: in the full panel of roughly 83,000, 20% have a hit.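 Cell lines were cultured in 96-well plates, exposed to a single compound concentration, and assessed for percent growth 48 hours later.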 Unmarked numbers belong to inactive results. The source made the active and inactive calls. Rule for the calls: active = growth percent below 10; inactive = the rest.

Tests used:
Test in all cases: NCI-60 one-dose screen, 48 h (100 = growth as untreated, 0 = no growth, -100 = all killed)
Details in all cases: 10 µM unless noted
DU-145 prostate = tested on: DU-145 prostate
K-562 leukemia = tested on: K-562 leukemia
MALME-3M melanoma = tested on: MALME-3M melanoma
MDA-MB-231 breast = tested on: MDA-MB-231 breast
RXF 393 renal = tested on: RXF 393 renal
SF-268 CNS = tested on: SF-268 CNS
SF-295 CNS = tested on: SF-295 CNS
SF-539 CNS = tested on: SF-539 CNS
UACC-257 melanoma = tested on: UACC-257 melanoma
M14 melanoma = tested on: M14 melanoma

| Structure (SMILES) | growth (DU-145 prostate) | growth (K-562 leukemia) | growth (MALME-3M melanoma) | growth (MDA-MB-231 breast) | growth (RXF 393 renal) | growth (SF-268 CNS) | growth (SF-295 CNS) | growth (SF-539 CNS) | growth (UACC-257 melanoma) | growth (M14 melanoma) |
| --- | --- | --- | --- | --- | --- | --- | --- | --- | --- | --- |
| CCN(CC)CCOc1ccc(/C(=C(\C)Cc2ccc(OC)cc2)c2ccc(O)cc2)cc1 | 53.4% | -56.7% (active) | -76.7% (active) | 24% | 6.99% (active) | 47.9% | -25.3% (active) | -50.8% (active) | -62.9% (active) | -77.3% (active) |
| COc1ccc(-c2cc(-c3ccc(N(C)C)cc3)nc(NC(=O)c3cccnc3)n2)cc1 | 99.5% | 93.3% | 120% | 93.8% | 107% | 90.6% | 104% | 94.3% | 120% | 124% |
| CO[C@H]1/C=C/O[C@@]2(C)Oc3c(C)c(O)c4c(O)c(c5c(nc6cc(C)ccn65)c4c3C2=O)NC(=O)/C(C)=C\C=C\[C@H](C)[C@H](O)[C@@H](C)C(O)[C@@H](C)[C@H](OC(C)=O)[C@@H]1C (stereo not given in full) | 114% | 95.3% | 93.4% | 104% | 111% | 102% | 102% | 105% | 106% | 94.4% |
| O=C(N/N=C/c1ccccc1Cl)c1ccccc1Nc1ccnc(C(F)(F)F)c1 | 29.4% | 4.98% (active) | 5.72% (active) | -17.1% (active) | -13.4% (active) | 14.1% | -41.1% (active) | 4.39% (active) | -2.5% (active) | 23.1% |
| COc1cc2c(c(OC)c1OC)CCC(c1cccc(NC(=O)c3cccc(Cl)c3)c1)O2 (stereo not given) | 102% | 72% | 86.6% | 88% | 96% | 90.6% | 74.4% | 103% | 94.2% | 86.6% |
| Cc1ccccc1NC(=O)Cn1cc(CN2CCN(c3ccnc4cc(Cl)ccc34)CC2)nn1 | 105% | 70% | 109% | 83.1% | 102% | 92.6% | 100% | 97.8% | 109% | 101% |
| CCOC(=O)C1=CCC(n2cc(F)c(=O)[nH]c2=O)O1 (stereo not given) | 97.6% | 108% | 112% | 115% | 171% | 101% | 114% | 100% | 99.7% | 97.8% |
| O=CN1N=C(c2cccc(Nc3ccncc3)c2)CC1c1ccc2c(c1)OCO2 (stereo not given) | 104% | 64.7% | 86.7% | 103% | 100% | 91.9% | 91.9% | 95.3% | 80.1% | 96.4% |
| O=C(Nc1ncc(Cc2cc(C(F)(F)F)ccc2Cl)s1)C(=S)N1CCOCC1 | 100% | 82.2% | 92.7% | 87.4% | 92.6% | 88.7% | 88.8% | 101% | 95% | 86.7% |
| O=C(/C=C/c1ccc(Cl)cc1)c1ccc(-n2cc(CN3CCN(c4cc5c(cc4F)c(=O)c(C(=O)O)cn5C4CC4)CC3)nn2)cc1 | 90.8% | 67.5% | 84.8% | 88.1% | 75% | 77.3% | 90.7% | 92.8% | 91.7% | 88.7% |
| C=C(C)[C@@H]1CC[C@]2(C(=O)NC(C)=O)CC[C@]3(C)[C@H](CC[C@@H]4[C@@]5(C)CCCNC(C)(C)[C@@H]5CC[C@]43C)[C@@H]12 | 24.8% | 3% (active) | -83.3% (active) | 23.7% | 25.2% | 60.5% | 77.6% | -79.6% (active) | -64.5% (active) | -65.3% (active) |
| O=C1/C(=C/c2ccccc2)COc2ccc(O)cc21 | 88.5% | 17.5% | 106% | 92.9% | 105% | 90.6% | 107% | 108% | 98.2% | 85.8% |
| CCN=c1sc2c(n1NC(=O)c1cc3ccc1CCc1ccc(cc1)CC3)C(=O)c1ccccc1C2=O | -91.4% (active) | -28.5% (active) | -87.4% (active) | -7.49% (active) | -87.2% (active) | -10.6% (active) | 31% | -94.4% (active) | -90.5% (active) | -93.5% (active) |
| CCCC[N+]1(C)CCN=C1Cc1ccccc1 (stereo not given) | 106% | 84.6% | 98.2% | 109% | 100% | 97.7% | 97.4% | 96.2% | 93.7% | 106% |
| CNC(=O)c1cc(Oc2cccc3nc(NC(=O)Nc4ccc(F)cc4F)ccc23)ccn1 | 30% | 42% | -21.2% (active) | 60.1% | 1.54% (active) | 48.1% | 55.6% | -18.9% (active) | 56.3% | 19.3% |
| Cc1cc(N2CCOCC2)nc(N(CCCNc2ccnc3cc(Cl)ccc23)Cc2ccc3c(c2)OCO3)n1 | 20.3% | -43.7% (active) | -20.5% (active) | -37.1% (active) | -75.6% (active) | 15% | -69% (active) | -75.4% (active) | -31.5% (active) | -61.1% (active) |
| C#Cc1ccc(NC(=O)Cc2ccc(/C=C/C(=O)c3nccn3C)cc2)cc1 | 12.6% | 18.2% | 95.7% | 54.4% | 21.8% | 38% | 77% | 26.3% | 103% | 98.6% |
| CCN1CCN(C(=O)[C@]23CC[C@@H](C)[C@H](C)[C@@H]2C2=CC[C@@H]4[C@@]5(C)C/C(=C/c6ccncc6)C(=O)C(C)(C)[C@@H]5CC[C@@]4(C)[C@]2(C)CC3)CC1 | 41.8% | 9.31% (active) | -9.75% (active) | 2.96% (active) | -18.7% (active) | 49% | 28.5% | -80.2% (active) | 25.6% | 25.4% |
| COc1ccc(-c2cc(-c3ccc(Nc4nc(Nc5ccc(Cl)cc5)nc(Nc5ccc(Cl)cc5)n4)cc3)no2)cc1 | 91.3% | 69.9% | 104% | 82.1% | -8.53% (active) | 72.9% | 73% | 86.1% | 105% | 86.7% |
| CC(=O)O[C@H]1CC[C@@]2(C)C(=CC[C@@H]3[C@@H]2CC[C@]2(C)C(Cl)=C(c4nc5ccc(Cl)cn5c4NC(C)(C)C)C[C@@H]32)C1 | 95.8% | 85.4% | 66.7% | 87.5% | 90.1% | 101% | 93.2% | 97.6% | 98.9% | 93.1% |
| CN1/C(=C/C=C/c2n(Cc3ccc4ccccc4c3)c(Cl)c(Cl)[n+]2Cc2ccc3ccccc3c2)Oc2ccccc21 | -86.6% (active) | 89.4% | -97.1% (active) | -94% (active) | -88.2% (active) | -69.4% (active) | -68.4% (active) | -94% (active) | -77.9% (active) | -77% (active) |
| CCN1C(=O)N(CC)C2C1NC(=S)N2/N=C/C=C/c1cccs1 (stereo not given) | 23% | 11.2% | 45.5% | 26.6% | -5.1% (active) | 66.2% | 16.2% | -16% (active) | 63.1% | 12.3% |
| Brc1ccc(-c2nn(-c3ccccc3)cc2-c2nn[nH]n2)s1 | 108% | 87.2% | 103% | 87.3% | 100% | 92.8% | 82.6% | 91.4% | 98% | 96.9% |
| Cc1c(C(=O)C(SC(=S)N2CCOCC2)SC(=S)N2CCOCC2)nnn1-c1ccc([N+](=O)[O-])cc1 | 109% | 74.7% | 93.7% | 101% | 105% | 104% | 96.5% | 101% | 93.2% | 89.8% |
| N#C/C(=C\c1cccc2cnccc12)N1N=NC2C=CC=CC21 (stereo not given) | 8.33% (active) | 12.4% | 36% | 9.44% (active) | -17.1% (active) | 56.6% | 98.4% | 45.7% | 46.9% | 32.6% |
| Cc1ccc(-c2nc(C#N)c(S(=O)(=O)n3nc(C)cc3N)o2)cc1 | 108% | -17.2% (active) | -63.3% (active) | 88.3% | 76.8% | 93.5% | 109% | 96.7% | 95.1% | 48.8% |
| CN1CC(c2ccccc2)C(C(=O)c2ccc(Br)cc2)C12C(=O)Nc1ccccc12 (stereo not given) | 104% | 75.3% | 99.4% | 94.7% | 92.6% | 91.2% | 93.9% | 102% | 103% | 102% |
